The nature of assay [1]: BET inhibitor-based combinations targeting novel dependencies in MECOM-rearranged (r) AML: SET-2 cell line (AID 2202231).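 For viability: plate controls were DMSO treated cells for no effect and wells without cells for full effect.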 Note: nearly all actives have a fitted effect of over 35% in size. The conditions noted are these: SET-2 AML cells viability, CellTiter-Glo luminescence, 48 h; viability: hits give low values, concentration not given here. An outline of the steps:
(§1)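 A 48 hr incubation preceded viability reading by CellTiter-Glo, with 15 min room-temperature development. Dose series had 11 points; normalization used DMSO and empty wells; AUC was computed and mean-centered per line as Z-AUC.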

Assay [2] is described as follows: BET inhibitor-based combinations targeting novel dependencies in MECOM-rearranged (r) AML: OCI-AML3 cell line (AID 2202232). Note: nearly all actives have a fitted effect of over 35% in size. The conditions noted are these: CellTiter-Glo luminescence, 48 h; Potency: OCI-AML3 viability; series mostly up to 46 µM. The gist of the method: as §1
A general note: In ATP-based viability assays light output follows the ATP content of the culture.

Assay [3] is described as follows: BET inhibitor-based combinations targeting novel dependencies in MECOM-rearranged (r) AML: MV-4-11 cell line (AID 2202233). Note: nearly all actives have a fitted effect of over 45% in size. To be noted: MV-4-11 AML viability, CellTiter-Glo luminescence, 48 h; series mostly up to 46 µM. The gist of the method:
(§2)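 Each compound is tested in an 11-point concentration series against 500 seeded cells/well for 48 hr. The luminescent viability signal is normalized to DMSO and blank wells, then reduced to AUC and a cell-line-centred Z-AUC.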

Assay [4] can be described thus: BET inhibitor-based combinations targeting novel dependencies in MECOM-rearranged (r) AML: UCSD-AML1 cell line (AID 2202235). Note: nearly all actives have a fitted effect of over 40% in size. The conditions noted are these: UCSD-AML1 AML cells viability, CellTiter-Glo, 48 h; series mostly up to 46 µM. The gist of the method: as §2
Assay [5] in a line: BET inhibitor-based combinations targeting novel dependencies in MECOM-rearranged (r) AML: AML-191 cell line (AID 2202236; note: nearly all actives have a fitted effect of over 35% in size). To be noted: AML-191 viability, CellTiter-Glo luminescence, 48 h; series mostly up to 46 µM. The gist of the method:
as §1

A short description of assay [6]: BET inhibitor-based combinations targeting novel dependencies in MECOM-rearranged (r) AML: AML-194 cell line (AID 2202237; note: nearly all actives have a fitted effect of over 40% in size). The conditions noted are these: AML-194 (MECOM-r AML) viability, CellTiter-Glo, 48 h; series mostly up to 46 µM. The gist of the method:
as §1

Molecules are shown by their SMILES. Results filed as inconclusive are left out. Values without a mark were called inactive. Calls of active or inactive are those of the source. Calls come from the whole dose curve; as a rule, active = well fitted curve in the direction sought with a large enough effect; inconclusive = small, poorly fitted or top-dose-only effect, or another doubt; inactive = no such curve, though single readings can be large; an effect the other way counts as inactive or inconclusive.
Potency is the fitted concentration of half-maximal effect.

The viability is a read-out of living cells in per cent, often relative to untreated cells. As to `N#Cc1ccc(C(c2ccc(C#N)cc2)n2cncn2)cc1`, the viability in assay [1] is 96.2%. In addition, the Potency entry in assay [2], in assay [3], in assay [4], in assay [5] and in assay [6] was “inactive” in each case.
In the case of `CN(C)CCNC(=O)NC[C@H]1CC[C@@H]2[C@H](O1)c1cc(C(F)(F)F)ccc1N[C@H]2c1ccccc1`, the Potency in assay [1] is 0.742 µM (active); in assay [2] it was 0.296 µM (active); in assay [3], 0.296 µM (active); in assay [4] it was 0.235 µM (active); in assay [5] it was 332 nM (active); in assay [6] it was 332 nM (active).
Consider `C[C@]12CCC3=C4CCC(=O)C=C4CC[C@H]3[C@@H]1CC[C@@]2(O)CC#N`, for which the viability in assay [1] was 108%. Besides, the Potency result in assay [2], in assay [3], in assay [4], in assay [5] and in assay [6] was “inactive” throughout.
`N#Cc1c(N(CC(=O)O)CC(=O)O)sc(C(=O)O)c1CC(=O)O`: the viability in assay [1] was 117%. Also, the Potency entry in assay [2], in assay [3], in assay [4], in assay [5] and in assay [6] was “inactive” throughout.
As to `C[C@@H]1COCCN1c1cc(-c2ccnn2C)c2ccnc(-c3ccn[nH]3)c2n1`, the Potency in assay [1] is 0.0833 µM (active); in assay [2] it was 0.0525 µM (active); in assay [3] it was 0.118 µM (active); in assay [4] it was 0.0661 µM (active); in assay [5], 296 nM (active); in assay [6], 332 nM (active).
For the compound `Cn1cc(/C=C/C(=O)c2cccc(F)c2)cc1/C=C/C(=O)NO`, the Potency is 1.48 µM (active) in assay [1]; 3.32 µM (active) in assay [2]; 4.68 µM (active) in assay [3]; 4.17 µM (active) in assay [4]; 11800 nM (active) in assay [6].
Take `NC(CC1c2ccccc2Oc2ccccc21)(C(=O)O)C1CC1C(=O)O` (centres undefined): the viability in assay [1] was 118%. Moreover, the Potency entry in assay [2], in assay [3], in assay [4], in assay [5] and in assay [6] was “inactive” in each case.
As for `C=CC(=O)N1CCc2ccc(-n3c(=O)ccc4cnc5ccc(-c6cnn(C)c6)cc5c43)cc21`, the Potency is 0.456 µM (active) in assay [1]; 0.363 µM (active) in assay [2]; 0.288 µM (active) in assay [3]; 0.229 µM (active) in assay [4]; 812 nM (active) in assay [5]; 574 nM (active) in assay [6].
`C[C@]12CC[C@H](O)CC1=CC[C@@H]1[C@@H]2CC[C@]2(C)C(c3cccnc3)=CC[C@@H]12`: in assay [1], the viability is 107%. Moreover, the Potency result in assay [2], in assay [3], in assay [4], in assay [5] and in assay [6] was “inactive” each time.
In the case of `O=C(O)CNC(=O)c1ncc(-c2cccc(Cl)c2)cc1O`, the viability in assay [1] is 110%. Further, the Potency in assay [2] is 6.61 µM (active). Further, the Potency entry in assay [3], in assay [4] and in assay [6] was “inactive” throughout.
`O=c1[nH]c(=O)n([C@H]2C[C@H](O)[C@@H](CO)O2)cc1C(F)(F)F`: the Potency was 5.9 µM (active) in assay [1]; 1.66 µM (active) in assay [2]; 1.05 µM (active) in assay [3]; 1.48 µM (active) in assay [4]; 1320 nM (active) in assay [5]; 4680 nM (active) in assay [6].
For `C[C@@H](Oc1cc(C(=O)Nc2ccc(C(=O)N3CCN(C)CC3)cc2)nnc1N)c1c(Cl)ccc(F)c1Cl`, the Potency in assay [1] was 18.6 µM (active); in assay [2], 5.9 µM (active); in assay [3], 1.66 µM (active); in assay [4], 1.18 µM (active); in assay [5], 934 nM (active); in assay [6] it was 934 nM (active).
With `CN(C)N=Nc1nc[nH]c1C(N)=O`, the Potency in assay [1] is 16.6 µM (active); in assay [3] it was 9.34 µM (active); in assay [5] it was 14800 nM (active). Also, the Potency entry in assay [2], in assay [4] and in assay [6] was “inactive” throughout.
For `CCCCCCCCCCCC(CC1OC(=O)C1CCCCCC)OC(=O)C(CC(C)C)NC=O` (centres undefined), the viability in assay [1] is 98.6%. Besides, the Potency entry in assay [2], in assay [4], in assay [5] and in assay [6] was “inactive” each time. Besides, the Potency in assay [3] is 0.742 µM (active).
Consider `COc1cc2ncn(-c3cc(OCc4ccccc4C(F)(F)F)c(C(N)=O)s3)c2cc1OC`, for which the Potency was 1.86 µM (active) in assay [1]; 1.18 µM (active) in assay [2]; 2.09 µM (active) in assay [3]; 2.35 µM (active) in assay [4]; 1480 nM (active) in assay [5]; 1050 nM (active) in assay [6].
Turning to `NS(=O)(=O)Oc1ccc2c3c(c(=O)oc2c1)CCCCC3`, the viability in assay [1] is 105%. Moreover, the Potency entry in assay [2], in assay [3], in assay [4], in assay [5] and in assay [6] was “inactive” each time.
For the compound `C=C[C@H]1CN2CCC1C[C@@H]2C(O)c1ccnc2ccc(OC)cc12` (some centres undefined), in assay [1], the viability is 103%. The Potency result in assay [2], in assay [4], in assay [5] and in assay [6] was “inactive” each time. For the same compound, the Potency in assay [3] was 18.6 µM (active).
With `Cc1ccc(S(=O)(=O)Nc2cc(-c3ccc(C#N)s3)ccc2C)cc1`, the Potency in assay [1] was 0.0742 µM (active); in assay [2], 0.0934 µM (active); in assay [3], 0.105 µM (active); in assay [4], 0.0661 µM (active); in assay [5], 74.2 nM (active); in assay [6] it was 83.3 nM (active).
As for `C[C@H]1CNCCCN1S(=O)(=O)c1cccc2cncc(F)c12`, in assay [1], the viability was 113%. For the same compound, the Potency result in assay [2], in assay [3], in assay [4], in assay [5] and in assay [6] was “inactive” each time.
As to `C=CC(=O)Nc1cccc(C)c1Nc1ncc2cc(-c3c(Cl)c(OC)cc(OC)c3Cl)ccc2n1`, the Potency is 14.8 µM (active) in assay [1]; 10.5 µM (active) in assay [2]; 4.17 µM (active) in assay [3]; 5.25 µM (active) in assay [4]; 13200 nM (active) in assay [5]; 11800 nM (active) in assay [6].
As to `COc1ccc(S(=O)(=O)N(C(C)=O)c2ccccc2/C=C/c2cc[n+]([O-])cc2)cc1`, the Potency in assay [1] is 2.63 µM (active); in assay [2], 1.18 µM (active); in assay [3], 1.18 µM (active); in assay [4] it was 1.32 µM (active); in assay [5], 1180 nM (active); in assay [6], 833 nM (active).

(Values after PubChem BioAssay (NCATS).)
